Holding throughout (experiment): DAPPL (digital affinity profiling via proximity ligation, sequencing); 10 mM Tris-HCl pH 7.5, 50 mM NaCl, 1 mM DTT, 4% glycerol, room temperature, 30 min; GST-TFs on glutathione beads, 16-mer random dsDNA library, 0.1% formaldehyde crosslink after washing; high values mean tight binding
One test has as its target T1, FLI1 (Homo sapiens, UniProt Q01543 1-452).
T1 sequence: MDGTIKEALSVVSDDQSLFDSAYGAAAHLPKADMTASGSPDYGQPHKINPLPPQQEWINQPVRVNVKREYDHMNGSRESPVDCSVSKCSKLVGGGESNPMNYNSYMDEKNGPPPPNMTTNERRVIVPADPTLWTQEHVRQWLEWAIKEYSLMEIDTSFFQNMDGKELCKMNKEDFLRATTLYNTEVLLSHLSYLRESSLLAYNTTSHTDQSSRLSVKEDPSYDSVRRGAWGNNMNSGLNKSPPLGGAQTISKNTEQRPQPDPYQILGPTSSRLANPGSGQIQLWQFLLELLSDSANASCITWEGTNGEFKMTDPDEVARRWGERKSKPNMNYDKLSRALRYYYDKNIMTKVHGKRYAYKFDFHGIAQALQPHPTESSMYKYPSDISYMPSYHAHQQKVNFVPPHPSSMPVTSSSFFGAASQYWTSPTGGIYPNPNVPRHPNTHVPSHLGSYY
To be noted: protein: recombinant; tags: N-terminal GST; dsDNA, one strand shown. In a few lines: (§1)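 Beads coated with glutathione captured GST-fused human transcription factors that had been expressed in yeast, and the factors were then given DNA barcodes and pooled with a tag-only sample. The pools were incubated with 200 nmole of a random double-stranded 16-mer DNA library in Tris/NaCl/DTT/glycerol buffer for 30 min at room temperature, washed, crosslinked with 0.1% formaldehyde and proximity-ligated with BsaI/T4 ligase at 37 °C for 1 h. PCR amplification and Illumina NextSeq500 sequencing came last. Binding signal is each hexamer's read frequency for a factor divided by its frequency for the tag-only sample.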

The next test deals with T2, ELK1 (Homo sapiens, UniProt P19419 1-428).
T2 sequence: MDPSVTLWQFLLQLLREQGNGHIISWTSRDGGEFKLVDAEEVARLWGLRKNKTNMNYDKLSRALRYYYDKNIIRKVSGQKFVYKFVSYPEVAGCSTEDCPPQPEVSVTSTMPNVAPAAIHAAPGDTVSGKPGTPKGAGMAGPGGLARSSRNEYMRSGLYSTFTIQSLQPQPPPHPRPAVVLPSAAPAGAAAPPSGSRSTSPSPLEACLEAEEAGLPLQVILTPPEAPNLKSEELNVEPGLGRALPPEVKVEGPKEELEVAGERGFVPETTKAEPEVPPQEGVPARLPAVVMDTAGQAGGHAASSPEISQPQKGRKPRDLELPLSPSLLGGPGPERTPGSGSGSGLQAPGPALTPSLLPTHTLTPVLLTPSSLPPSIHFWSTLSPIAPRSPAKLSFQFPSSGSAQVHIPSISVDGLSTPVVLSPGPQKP
Particulars: protein: recombinant; tags: N-terminal GST; dsDNA, one strand shown. The method, boiled down: as §1

Another test addresses T3, GABPA (Homo sapiens, UniProt Q06546 1-454).
T3 sequence: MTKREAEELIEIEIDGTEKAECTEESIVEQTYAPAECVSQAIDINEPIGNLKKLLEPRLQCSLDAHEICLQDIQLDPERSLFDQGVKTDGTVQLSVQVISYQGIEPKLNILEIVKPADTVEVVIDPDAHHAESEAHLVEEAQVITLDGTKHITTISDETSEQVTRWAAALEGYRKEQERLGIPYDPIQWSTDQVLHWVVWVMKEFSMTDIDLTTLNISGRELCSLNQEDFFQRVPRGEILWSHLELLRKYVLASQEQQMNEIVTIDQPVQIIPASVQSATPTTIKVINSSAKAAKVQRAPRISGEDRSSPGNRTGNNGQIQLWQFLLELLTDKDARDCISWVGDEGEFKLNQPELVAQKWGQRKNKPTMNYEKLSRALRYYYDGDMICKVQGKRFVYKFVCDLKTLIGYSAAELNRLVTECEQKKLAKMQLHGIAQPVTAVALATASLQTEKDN
Particulars: protein: recombinant; tags: N-terminal GST; dsDNA, one strand shown. In a few lines:
as §1

The next test concerns the target T4, ERG (Homo sapiens, UniProt P11308 1-479).
T4 sequence: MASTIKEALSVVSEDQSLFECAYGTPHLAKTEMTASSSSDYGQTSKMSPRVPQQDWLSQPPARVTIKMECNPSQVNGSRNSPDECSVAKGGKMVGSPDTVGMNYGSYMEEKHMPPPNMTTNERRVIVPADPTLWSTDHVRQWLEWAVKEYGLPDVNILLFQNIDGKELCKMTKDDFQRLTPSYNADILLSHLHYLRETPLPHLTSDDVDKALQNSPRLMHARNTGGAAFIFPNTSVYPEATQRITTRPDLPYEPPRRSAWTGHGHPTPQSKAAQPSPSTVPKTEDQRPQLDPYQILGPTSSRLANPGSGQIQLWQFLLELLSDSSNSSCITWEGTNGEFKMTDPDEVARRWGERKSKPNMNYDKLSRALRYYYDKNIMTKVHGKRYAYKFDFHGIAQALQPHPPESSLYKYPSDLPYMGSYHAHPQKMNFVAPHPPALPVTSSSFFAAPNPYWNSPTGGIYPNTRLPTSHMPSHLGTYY
Particulars: protein: recombinant; tags: N-terminal GST; dsDNA, one strand shown. The method, boiled down:
as §1

The target of a further test is ELF1 (Homo sapiens, UniProt P32519 1-619). To be noted: protein: recombinant; tags: N-terminal GST; dsDNA, one strand shown. In a few lines: as §1
For the next test, the target named is T5, EHF (Homo sapiens, UniProt Q9NZC4 1-300).
T5 sequence: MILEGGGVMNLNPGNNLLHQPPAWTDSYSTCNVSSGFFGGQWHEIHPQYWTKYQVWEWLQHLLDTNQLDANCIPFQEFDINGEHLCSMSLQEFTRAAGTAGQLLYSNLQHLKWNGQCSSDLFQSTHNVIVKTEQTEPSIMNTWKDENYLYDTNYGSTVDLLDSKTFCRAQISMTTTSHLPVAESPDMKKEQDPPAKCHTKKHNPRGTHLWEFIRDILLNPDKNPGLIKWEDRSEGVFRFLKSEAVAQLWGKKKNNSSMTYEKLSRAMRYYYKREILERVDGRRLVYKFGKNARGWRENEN
Particulars: protein: recombinant; tags: N-terminal GST; dsDNA, one strand shown. In a few lines: as §1

The target of a further test is SPI1 (Homo sapiens, UniProt P17947 1-270). Particulars: protein: recombinant; tags: N-terminal GST; dsDNA, one strand shown. In a few lines: as §1
Another test addresses T6, ELK3 (Homo sapiens, UniProt P41970 1-407).
T6 sequence: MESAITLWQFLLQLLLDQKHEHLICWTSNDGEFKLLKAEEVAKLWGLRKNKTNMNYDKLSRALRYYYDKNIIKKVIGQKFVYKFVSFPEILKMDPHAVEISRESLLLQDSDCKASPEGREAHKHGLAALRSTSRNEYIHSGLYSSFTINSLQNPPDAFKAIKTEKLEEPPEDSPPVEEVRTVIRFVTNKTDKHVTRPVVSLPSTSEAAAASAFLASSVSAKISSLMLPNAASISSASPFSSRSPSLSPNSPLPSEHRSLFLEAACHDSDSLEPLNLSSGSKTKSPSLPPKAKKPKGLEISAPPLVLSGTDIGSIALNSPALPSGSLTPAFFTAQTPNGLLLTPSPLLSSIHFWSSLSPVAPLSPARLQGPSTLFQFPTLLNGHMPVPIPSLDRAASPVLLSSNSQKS
Particulars: protein: recombinant; tags: N-terminal GST; dsDNA, one strand shown. In a few lines:
as §1

A further test addresses ETV5 (Homo sapiens, UniProt P41161 1-510). To be noted: protein: recombinant; tags: N-terminal GST; dsDNA, one strand shown. In a few lines: as §1
Another test addresses HSF1 (Homo sapiens, UniProt Q00613 1-529). To be noted: protein: recombinant; tags: N-terminal GST; chain copies: 3; dsDNA, one strand shown. In a few lines: as §1
The next test addresses T7, SPIC (Homo sapiens, UniProt Q8N5J4 1-248).
T7 sequence: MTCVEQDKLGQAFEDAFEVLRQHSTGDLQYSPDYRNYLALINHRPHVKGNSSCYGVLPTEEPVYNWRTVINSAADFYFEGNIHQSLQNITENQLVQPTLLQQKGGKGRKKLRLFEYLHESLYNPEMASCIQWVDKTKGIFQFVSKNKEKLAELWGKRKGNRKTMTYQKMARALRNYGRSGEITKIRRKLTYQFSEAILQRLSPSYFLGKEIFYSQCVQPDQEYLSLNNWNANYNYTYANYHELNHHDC
Particulars: protein: recombinant; tags: N-terminal GST; dsDNA, one strand shown. The method, boiled down: as §1

The target of the next test is ELF4 (Homo sapiens, UniProt Q99607 1-663). Particulars: protein: recombinant; tags: N-terminal GST; dsDNA, one strand shown. The method, boiled down: as §1
A further test has as its target T8, ELF3 (Homo sapiens, UniProt P78545 1-371).
T8 sequence: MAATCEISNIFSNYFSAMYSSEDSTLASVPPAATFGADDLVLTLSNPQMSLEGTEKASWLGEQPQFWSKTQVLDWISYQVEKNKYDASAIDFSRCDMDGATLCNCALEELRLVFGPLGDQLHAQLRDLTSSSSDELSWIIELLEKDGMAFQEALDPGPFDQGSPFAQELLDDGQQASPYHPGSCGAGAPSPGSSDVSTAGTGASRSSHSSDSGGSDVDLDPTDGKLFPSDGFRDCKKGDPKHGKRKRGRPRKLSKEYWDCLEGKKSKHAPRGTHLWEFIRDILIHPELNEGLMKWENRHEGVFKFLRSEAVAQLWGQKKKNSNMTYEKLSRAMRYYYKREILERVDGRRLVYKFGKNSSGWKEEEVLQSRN
To be noted: protein: recombinant; tags: N-terminal GST; dsDNA, one strand shown. The method, boiled down: as §1

In a further test the target is CRX (Homo sapiens, UniProt O43186 1-299). To be noted: protein: recombinant; tags: N-terminal GST; dsDNA, one strand shown. The method, boiled down: as §1
For the next test, the target named is ETV1 (Homo sapiens, UniProt P50549 1-477). To be noted: protein: recombinant; tags: N-terminal GST; dsDNA, one strand shown. The method, boiled down:
as §1

Another test addresses SPIB (Homo sapiens, UniProt Q01892 1-262). Particulars: protein: recombinant; tags: N-terminal GST; dsDNA, one strand shown. The method, boiled down:
as §1

A further test concerns the target T9, FEV (Homo sapiens, UniProt Q99581 1-238).
T9 sequence: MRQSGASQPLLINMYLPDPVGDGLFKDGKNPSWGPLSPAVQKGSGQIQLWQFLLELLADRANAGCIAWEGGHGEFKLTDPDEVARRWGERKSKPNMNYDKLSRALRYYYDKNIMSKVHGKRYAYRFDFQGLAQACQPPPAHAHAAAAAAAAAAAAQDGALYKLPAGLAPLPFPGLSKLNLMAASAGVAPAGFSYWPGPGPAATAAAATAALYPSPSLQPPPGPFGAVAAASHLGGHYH
To be noted: protein: recombinant; tags: N-terminal GST; dsDNA, one strand shown. The method, boiled down:
as §1

A further test concerns the target T10, ETV2 (Homo sapiens, UniProt O00321 1-342).
T10 sequence: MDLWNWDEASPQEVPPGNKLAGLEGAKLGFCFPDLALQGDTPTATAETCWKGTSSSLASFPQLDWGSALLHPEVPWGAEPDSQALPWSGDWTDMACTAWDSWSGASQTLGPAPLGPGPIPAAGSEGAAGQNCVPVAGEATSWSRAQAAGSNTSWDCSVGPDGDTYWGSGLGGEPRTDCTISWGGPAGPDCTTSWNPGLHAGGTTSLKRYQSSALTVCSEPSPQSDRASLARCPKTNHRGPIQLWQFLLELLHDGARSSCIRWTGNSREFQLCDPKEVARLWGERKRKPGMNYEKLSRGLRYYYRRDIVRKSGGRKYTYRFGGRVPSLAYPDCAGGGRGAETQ
Particulars: protein: recombinant; tags: N-terminal GST; dsDNA, one strand shown. In a few lines: as §1

ETV5, sequence (P41161 whole entry): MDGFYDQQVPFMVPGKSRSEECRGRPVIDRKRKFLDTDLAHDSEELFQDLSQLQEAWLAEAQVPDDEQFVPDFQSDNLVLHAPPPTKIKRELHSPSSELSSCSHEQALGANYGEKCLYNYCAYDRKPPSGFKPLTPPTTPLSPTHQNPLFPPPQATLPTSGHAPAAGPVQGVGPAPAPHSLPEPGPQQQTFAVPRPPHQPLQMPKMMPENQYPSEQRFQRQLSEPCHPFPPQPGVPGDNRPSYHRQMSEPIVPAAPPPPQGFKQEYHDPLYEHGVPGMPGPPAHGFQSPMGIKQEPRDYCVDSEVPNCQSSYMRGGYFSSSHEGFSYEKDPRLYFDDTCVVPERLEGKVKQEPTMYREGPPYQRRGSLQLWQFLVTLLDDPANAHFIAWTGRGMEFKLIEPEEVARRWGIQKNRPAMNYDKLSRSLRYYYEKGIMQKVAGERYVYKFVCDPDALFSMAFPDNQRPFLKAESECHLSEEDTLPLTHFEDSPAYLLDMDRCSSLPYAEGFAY
ELF1, sequence (P32519 whole entry): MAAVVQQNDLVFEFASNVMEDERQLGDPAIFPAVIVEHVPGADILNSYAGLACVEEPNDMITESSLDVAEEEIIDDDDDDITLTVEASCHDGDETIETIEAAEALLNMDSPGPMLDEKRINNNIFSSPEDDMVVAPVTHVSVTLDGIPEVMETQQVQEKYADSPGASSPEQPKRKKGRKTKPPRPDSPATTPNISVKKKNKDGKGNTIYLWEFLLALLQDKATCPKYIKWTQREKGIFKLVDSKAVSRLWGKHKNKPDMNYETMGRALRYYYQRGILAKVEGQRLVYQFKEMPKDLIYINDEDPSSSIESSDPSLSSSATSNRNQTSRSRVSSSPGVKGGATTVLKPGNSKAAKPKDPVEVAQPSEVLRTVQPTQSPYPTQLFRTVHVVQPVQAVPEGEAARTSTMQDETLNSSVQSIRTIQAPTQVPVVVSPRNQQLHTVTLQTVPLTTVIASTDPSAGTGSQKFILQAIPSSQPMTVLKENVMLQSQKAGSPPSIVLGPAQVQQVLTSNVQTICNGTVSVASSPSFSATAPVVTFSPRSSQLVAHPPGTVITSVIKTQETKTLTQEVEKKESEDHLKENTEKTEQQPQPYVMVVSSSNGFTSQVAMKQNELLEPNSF
ETV1, sequence (P50549 whole entry): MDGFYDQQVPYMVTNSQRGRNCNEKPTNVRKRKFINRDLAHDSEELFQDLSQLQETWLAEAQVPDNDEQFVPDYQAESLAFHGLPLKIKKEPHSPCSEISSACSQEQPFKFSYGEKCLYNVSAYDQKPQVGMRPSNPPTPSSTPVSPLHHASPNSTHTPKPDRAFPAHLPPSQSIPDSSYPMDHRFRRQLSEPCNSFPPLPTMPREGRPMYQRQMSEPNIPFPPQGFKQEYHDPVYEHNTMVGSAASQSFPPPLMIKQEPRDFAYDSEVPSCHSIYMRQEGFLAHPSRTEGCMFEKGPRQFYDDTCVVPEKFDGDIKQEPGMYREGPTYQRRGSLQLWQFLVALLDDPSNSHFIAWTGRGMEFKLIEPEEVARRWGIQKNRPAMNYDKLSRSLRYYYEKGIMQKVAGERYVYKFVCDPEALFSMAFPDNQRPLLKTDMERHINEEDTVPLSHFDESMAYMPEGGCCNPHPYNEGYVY
ELF4, sequence (Q99607 whole entry): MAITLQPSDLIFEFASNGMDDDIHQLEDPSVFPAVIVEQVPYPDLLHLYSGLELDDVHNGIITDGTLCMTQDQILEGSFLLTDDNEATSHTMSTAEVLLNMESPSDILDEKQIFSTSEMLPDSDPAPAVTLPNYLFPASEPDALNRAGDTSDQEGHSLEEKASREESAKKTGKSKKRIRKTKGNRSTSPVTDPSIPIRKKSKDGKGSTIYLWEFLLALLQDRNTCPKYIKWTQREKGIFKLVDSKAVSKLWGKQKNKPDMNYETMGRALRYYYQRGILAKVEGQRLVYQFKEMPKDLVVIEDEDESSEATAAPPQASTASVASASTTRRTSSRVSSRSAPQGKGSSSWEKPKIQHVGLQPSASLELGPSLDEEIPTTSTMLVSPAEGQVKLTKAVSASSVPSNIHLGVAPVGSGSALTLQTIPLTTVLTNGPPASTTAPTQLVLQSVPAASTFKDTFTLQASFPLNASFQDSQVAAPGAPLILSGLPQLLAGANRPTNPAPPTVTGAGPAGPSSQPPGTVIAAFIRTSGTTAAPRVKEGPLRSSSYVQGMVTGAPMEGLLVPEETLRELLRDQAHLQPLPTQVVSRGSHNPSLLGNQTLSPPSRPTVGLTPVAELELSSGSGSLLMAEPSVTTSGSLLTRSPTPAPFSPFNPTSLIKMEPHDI
CRX, sequence (O43186 whole entry): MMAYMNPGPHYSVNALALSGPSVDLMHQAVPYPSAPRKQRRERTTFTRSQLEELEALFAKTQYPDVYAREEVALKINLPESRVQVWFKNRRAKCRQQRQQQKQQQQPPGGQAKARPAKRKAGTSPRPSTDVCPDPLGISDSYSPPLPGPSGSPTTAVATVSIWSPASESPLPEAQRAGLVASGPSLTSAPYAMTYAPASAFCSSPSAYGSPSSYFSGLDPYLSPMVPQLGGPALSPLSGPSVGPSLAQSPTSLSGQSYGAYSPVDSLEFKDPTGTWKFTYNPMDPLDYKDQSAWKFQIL
HSF1, sequence (Q00613 whole entry): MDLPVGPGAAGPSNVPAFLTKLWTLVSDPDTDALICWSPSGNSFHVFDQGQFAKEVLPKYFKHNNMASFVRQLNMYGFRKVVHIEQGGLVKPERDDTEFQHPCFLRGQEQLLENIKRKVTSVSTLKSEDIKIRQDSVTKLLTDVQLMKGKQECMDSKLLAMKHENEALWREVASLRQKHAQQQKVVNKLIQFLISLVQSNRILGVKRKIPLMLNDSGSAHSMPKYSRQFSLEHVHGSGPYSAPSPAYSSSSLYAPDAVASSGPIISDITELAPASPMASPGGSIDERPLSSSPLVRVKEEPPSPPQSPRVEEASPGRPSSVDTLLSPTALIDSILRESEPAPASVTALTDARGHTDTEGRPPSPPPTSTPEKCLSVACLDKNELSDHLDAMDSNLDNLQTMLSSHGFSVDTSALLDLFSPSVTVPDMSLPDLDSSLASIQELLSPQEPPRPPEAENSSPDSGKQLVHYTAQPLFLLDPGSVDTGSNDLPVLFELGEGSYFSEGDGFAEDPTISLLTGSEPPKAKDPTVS
SPIB, sequence (Q01892 whole entry): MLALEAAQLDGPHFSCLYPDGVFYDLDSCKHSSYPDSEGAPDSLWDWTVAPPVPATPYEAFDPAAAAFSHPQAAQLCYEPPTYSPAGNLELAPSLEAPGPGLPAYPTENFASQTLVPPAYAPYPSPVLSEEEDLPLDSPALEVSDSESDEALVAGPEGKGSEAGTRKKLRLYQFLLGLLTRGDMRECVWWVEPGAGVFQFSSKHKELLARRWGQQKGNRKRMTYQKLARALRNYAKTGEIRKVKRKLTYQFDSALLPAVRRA

Turning to CAAGAA, the binding signal in the test with FLI1 was 1.03 fold enrichment (6-mer frequency, TF over GST control); with ELK1 it was 1.11 fold enrichment (6-mer frequency, TF over GST control); with GABPA, 1.02 fold enrichment (6-mer frequency, TF over GST control); in the test with ERG it was 1.11 fold enrichment (6-mer frequency, TF over GST control); with ELF1, 1.03 fold enrichment (6-mer frequency, TF over GST control); with EHF, 1.04 fold enrichment (6-mer frequency, TF over GST control). Besides, the binding signal in the test with SPI1 was 1.06 fold enrichment (6-mer frequency, TF over GST control); with ELK3, 1.06 fold enrichment (6-mer frequency, TF over GST control); with ETV5, 1.09 fold enrichment (6-mer frequency, TF over GST control); with HSF1, 1.51 fold enrichment (6-mer frequency, TF over GST control); with SPIC it was 1.09 fold enrichment (6-mer frequency, TF over GST control); with ELF4, 1.06 fold enrichment (6-mer frequency, TF over GST control). Further, the binding signal was 1.11 fold enrichment (6-mer frequency, TF over GST control) with ELF3; 1.08 fold enrichment (6-mer frequency, TF over GST control) with CRX; 1.05 fold enrichment (6-mer frequency, TF over GST control) in the test with ETV1.

As to ATACCA, the binding signal is 1.02 fold enrichment (6-mer frequency, TF over GST control) with FLI1; 1.07 fold enrichment (6-mer frequency, TF over GST control) in the test with ELK1; 1.02 fold enrichment (6-mer frequency, TF over GST control) with GABPA; 1.01 fold enrichment (6-mer frequency, TF over GST control) with ERG; 1.06 fold enrichment (6-mer frequency, TF over GST control) with ELF1; 1.08 fold enrichment (6-mer frequency, TF over GST control) with EHF. The binding signal is 1.01 fold enrichment (6-mer frequency, TF over GST control) in the test with SPIB; 1.06 fold enrichment (6-mer frequency, TF over GST control) with ELK3; 1.08 fold enrichment (6-mer frequency, TF over GST control) with FEV; 1.01 fold enrichment (6-mer frequency, TF over GST control) with ETV5; 1.03 fold enrichment (6-mer frequency, TF over GST control) with HSF1; 1.03 fold enrichment (6-mer frequency, TF over GST control) in the test with SPIC. For the same sequence, the binding signal with ELF4 is 1.09 fold enrichment (6-mer frequency, TF over GST control); with ETV2, 1.08 fold enrichment (6-mer frequency, TF over GST control); with CRX it was 1.04 fold enrichment (6-mer frequency, TF over GST control); with ETV1, 1.05 fold enrichment (6-mer frequency, TF over GST control).
